The whole screen tested about 5,500 compounds, of which about 2,000 (36%) were called active. Not shown: some 18% with an inconclusive outcome. Cut-off read from the data, not from the text of the source: active = normalized growth mostly below about 0.91 (no sharp cut-off); inconclusive = no clear call, values can overlap the other calls; inactive = mostly above about 0.92. The list shows a part of the results.
Assay: chemical genetic growth profiling, strain panel (AID 1159580);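 note: tested at 20 µM; growth read once vehicle control cultures reached saturation at 30 °C; 1 = growth at the plate median or of vehicle wells; lower values mean less growth of the strain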
Settings: growth OD

Measured: normalized growth

CC(C)(Oc1ccc(CCNC(=O)c2ccc(Cl)cc2)cc1)C(=O)O
inactive: S. cerevisiae deletion strains, locus YJR075W, strain HOC1, stronger effect = lower value 1.02 | S. cerevisiae deletion strains, locus YKL009W, strain mrt4, stronger effect = lower value 1.02 | S. cerevisiae deletion strains, locus YKL068W, stronger effect = lower value 1.01 | S. cerevisiae deletion strains, locus YKL085W, strain MDH1 (second series), stronger effect = lower value 1.03 | S. cerevisiae deletion strains, locus YKL085W, strain MDH1, stronger effect = lower value 1.03 | S. cerevisiae deletion strains, locus YKL160W, strain elf1, stronger effect = lower value 0.961 | S. cerevisiae deletion strains, locus YKL190W, strain CNB1, stronger effect = lower value 1.01 | S. cerevisiae deletion strains, locus YKR001C, strain vps1, stronger effect = lower value 1.02 | S. cerevisiae deletion strains, locus YKR026C, strain gcn3, stronger effect = lower value 0.991 | S. cerevisiae deletion strains, locus YKR091W, strain srl3, stronger effect = lower value 0.996 | S. cerevisiae deletion strains, locus YLL001W, strain dnm1, stronger effect = lower value 0.975 | S. cerevisiae deletion strains, locus YLL026W, stronger effect = lower value 0.995 | S. cerevisiae deletion strains, locus YLL041C, strain sdh2, stronger effect = lower value 0.98 | S. cerevisiae deletion strains, locus YLR027C, strain aat2, stronger effect = lower value 0.977 | S. cerevisiae deletion strains, locus YLR039C, strain RIC1, stronger effect = lower value 1.03 | S. cerevisiae deletion strains, locus YLR058C, strain SHM2, stronger effect = lower value 1.01 | S. cerevisiae deletion strains, locus YLR102C, strain apc9, stronger effect = lower value 1.01 | S. cerevisiae deletion strains, locus YLR113W, strain HOG1, stronger effect = lower value 0.943 | S. cerevisiae deletion strains, locus YLR221C, strain rsa3, stronger effect = lower value 0.997 | S. cerevisiae deletion strains, locus YLR258W, strain gsy2, stronger effect = lower value 0.972 | S. cerevisiae deletion strains, locus YLR262C, strain YPT6 (second series), stronger effect = lower value 1.01 | S. cerevisiae deletion strains, locus YLR262C, strain YPT6, stronger effect = lower value 1.02 | S. cerevisiae deletion strains, locus YLR268W, strain sec22, stronger effect = lower value 1.01 | S. cerevisiae deletion strains, locus YLR320W, strain mms22, stronger effect = lower value 0.978 | S. cerevisiae deletion strains, locus YLR330W, strain CHS5, stronger effect = lower value 1.01 | S. cerevisiae deletion strains, locus YLR342W, strain FKS1 (second series), stronger effect = lower value 1.05 | S. cerevisiae deletion strains, locus YLR342W, strain FKS1, stronger effect = lower value 0.978 | S. cerevisiae deletion strains, locus YLR357W, strain rsc2, stronger effect = lower value 0.951 | S. cerevisiae deletion strains, locus YLR370C, strain arc18, stronger effect = lower value 0.983 | S. cerevisiae deletion strains, locus YLR371W, strain rom2, stronger effect = lower value 1.02 | S. cerevisiae deletion strains, locus YLR384C, strain iki3, stronger effect = lower value 0.972 | S. cerevisiae deletion strains, locus YLR418C, strain cdc73, stronger effect = lower value 1.06 | S. cerevisiae deletion strains, locus YML016C, strain PPZ1, stronger effect = lower value 1.02 | S. cerevisiae deletion strains, locus YML032C, strain rad52, stronger effect = lower value 1.01 | S. cerevisiae deletion strains, locus YML120C, strain ndi1, stronger effect = lower value 1.03 | S. cerevisiae deletion strains, locus YML124C, strain tub3, stronger effect = lower value 1.01 | S. cerevisiae deletion strains, locus YMR058W, strain fet3, stronger effect = lower value 0.995 | S. cerevisiae deletion strains, locus YMR078C, strain ctf18, stronger effect = lower value 1.01 | S. cerevisiae deletion strains, locus YMR125W, strain sto1, stronger effect = lower value 0.986 | S. cerevisiae deletion strains, locus YMR129W, stronger effect = lower value 0.982 | S. cerevisiae deletion strains, locus YMR205C, strain PFK2, stronger effect = lower value 0.977 | S. cerevisiae deletion strains, locus YMR223W, strain ubp8, stronger effect = lower value 1.01 | S. cerevisiae deletion strains, locus YMR231W, strain pep5, stronger effect = lower value 0.994 | S. cerevisiae deletion strains, locus YMR307W, strain GAS1, stronger effect = lower value 1.04 | S. cerevisiae deletion strains, locus YNL067W, strain RPL9B, stronger effect = lower value 1.01 | S. cerevisiae deletion strains, locus YNL071W, strain lat1, stronger effect = lower value 0.994 | S. cerevisiae deletion strains, locus YNL128W, strain TEP1, stronger effect = lower value 1.04 | S. cerevisiae deletion strains, locus YNL153C, strain GIM3, stronger effect = lower value 1.02 | S. cerevisiae deletion strains, locus YNL183C, strain NPR1, stronger effect = lower value 0.937 | S. cerevisiae deletion strains, locus YNL209W, strain ssb2, stronger effect = lower value 0.98 | S. cerevisiae deletion strains, locus YNL233W, strain BNI4, stronger effect = lower value 1.01 | S. cerevisiae deletion strains, locus YNL248C, strain rpa49, stronger effect = lower value 0.986 | S. cerevisiae deletion strains, locus YNL250W, strain rad50, stronger effect = lower value 1.02 | S. cerevisiae deletion strains, locus YNL271C, strain bni1, stronger effect = lower value 1.02 | S. cerevisiae deletion strains, locus YNL298W, strain CLA4, stronger effect = lower value 1.02 | S. cerevisiae deletion strains, locus YNL307C, strain MCK1, stronger effect = lower value 1.03 | S. cerevisiae deletion strains, locus YNL322C, strain KRE1 (second series), stronger effect = lower value 0.978 | S. cerevisiae deletion strains, locus YNL322C, strain KRE1, stronger effect = lower value 1.01 | S. cerevisiae deletion strains, locus YNR049C, strain mso1, stronger effect = lower value 0.971 | S. cerevisiae deletion strains, locus YNR052C, strain pop2, stronger effect = lower value 1.01 | S. cerevisiae deletion strains, locus YOL006C, strain TOP1, stronger effect = lower value 1.04 | S. cerevisiae deletion strains, locus YOL012C, strain htz1 0.932 | S. cerevisiae deletion strains, locus YOL147C, strain pex11, stronger effect = lower value 1.01 | S. cerevisiae deletion strains, locus YOR001W, strain rrp6, stronger effect = lower value 1.01 | S. cerevisiae deletion strains, locus YOR061W, strain CKA2, stronger effect = lower value 1.02 | S. cerevisiae deletion strains, locus YOR069W, strain VPS5, stronger effect = lower value 1.01 | S. cerevisiae deletion strains, locus YOR070C, strain gyp1, stronger effect = lower value 0.993 | S. cerevisiae deletion strains, locus YOR080W, strain dia2, stronger effect = lower value 0.983 | S. cerevisiae deletion strains, locus YOR083W, strain WHI5, stronger effect = lower value 0.922 | S. cerevisiae deletion strains, locus YOR106W, strain vam3, stronger effect = lower value 0.982 | S. cerevisiae deletion strains, locus YOR136W, strain idh2, stronger effect = lower value 1.02 | S. cerevisiae deletion strains, locus YOR144C, strain elg1, stronger effect = lower value 1.02 | S. cerevisiae deletion strains, locus YOR184W, strain ser1, stronger effect = lower value 1.06 | S. cerevisiae deletion strains, locus YOR231W, strain MKK1, stronger effect = lower value 0.988 | S. cerevisiae deletion strains, locus YOR265W, strain rbl2, stronger effect = lower value 0.983 | S. cerevisiae deletion strains, locus YOR270C, strain vph1, stronger effect = lower value 1.03 | S. cerevisiae deletion strains, locus YOR290C, strain snf2, stronger effect = lower value 0.977 | S. cerevisiae deletion strains, locus YOR316C, strain cot1, stronger effect = lower value 1.03 | S. cerevisiae deletion strains, locus YPL051W, strain arl3, stronger effect = lower value 0.984 | S. cerevisiae deletion strains, locus YPL055C, strain LGE1, stronger effect = lower value 1 | S. cerevisiae deletion strains, locus YPL078C, strain atp4, stronger effect = lower value 0.971 | S. cerevisiae deletion strains, locus YPL106C, strain sse1, stronger effect = lower value 0.934 | S. cerevisiae deletion strains, locus YPL240C, strain hsp82, stronger effect = lower value 0.989 | S. cerevisiae deletion strains, locus YPL256C, strain CLN2, stronger effect = lower value 1 | S. cerevisiae deletion strains, locus YPR119W, strain clb2, stronger effect = lower value 1.01 | S. cerevisiae deletion strains, locus YPR141C, strain kar3, stronger effect = lower value 1.01 | S. cerevisiae deletion strains, locus YPR163C, strain tif3, stronger effect = lower value 1.02 | S. cerevisiae deletion strains, locus YPR167C, strain met16, stronger effect = lower value 1.03 | S. cerevisiae deletion strains, strain wtn01, stronger effect = lower value 1.02 | S. cerevisiae strains, strain wild type, stronger effect = lower value 1.02
